# From PubChem BioAssay (NCATS)
# Results filed as inconclusive are left out. A number with no mark means an inactive call. Calls of active or inactive are those of the source. Calls follow the shape of the dose curve; as a rule, active = well fitted curve in the direction sought with a large enough effect; inconclusive = small, poorly fitted or top-dose-only effect, or another doubt; inactive = no such curve, though single readings can be large; an effect the other way counts as inactive or inconclusive.
# Experiments:
# [1] = Primary redox qHTS assay for identification of artifact compounds. (AID 1845223)
# Outline: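 Amplex Red (25 uM) and HRP (250 mU/mL) in HBSS, with compounds for 15 min, then 250 uM DTT for 30 min, room temperature, dark. Fluorescence 525/598 nm read; normalized to DMSO and 10 uM DA3003; Hill fit.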
# [2] = Quantitative High-Throughput drug screen in 47 multiple myeloma cell lines against the NCATS MIPE library collection: FR4_PLB cell viability assay (AID 1918924; also: nearly all actives have a fitted effect of over 35% in size; also: potency is read from the fitted curve at half-maximal effect)
# Outline: (§1)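 CellTiter-Glo luminescence (ATP) after 48 h compound exposure, 37C/5% CO2; 500 cells/well; MIPE 4.0 approved/investigational drugs pinned in; DMSO = 100%, media only = 0% viability.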
# [3] = Quantitative High-Throughput drug screen in 47 multiple myeloma cell lines against the NCATS MIPE library collection: Delta47_JCRB cell viability assay (AID 1918925; also: nearly all actives have a fitted effect of over 45% in size; also: potency is read from the fitted curve at half-maximal effect)
# Outline: (§2)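 qHTS of the MIPE 4.0 collection: 500 myeloma cells/well, 48 h drug exposure at 37C in 5% CO2, then CellTiter-Glo for 5 min at room temperature before luminescence reading.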
# [4] = Quantitative High-Throughput drug screen in 47 multiple myeloma cell lines against the NCATS MIPE library collection: EJM_DSMZ cell viability assay (AID 1918926; also: nearly all actives have a fitted effect of over 30% in size; also: potency is read from the fitted curve at half-maximal effect)
# Outline: as §2
# [5] = Quantitative High-Throughput drug screen in 47 multiple myeloma cell lines against the NCATS MIPE library collection: AMO1_DSMZ cell viability assay (AID 1918927; also: nearly all actives have a fitted effect of over 30% in size; also: potency is read from the fitted curve at half-maximal effect)
# Outline: as §2
# [6] = Quantitative High-Throughput drug screen in 47 multiple myeloma cell lines against the NCATS MIPE library collection: ARP1_JJKsccF8 cell viability assay (AID 1918928; also: nearly all actives have a fitted effect of over 40% in size; also: potency is read from the fitted curve at half-maximal effect)
# Outline: (§3)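 Luminescence from CellTiter-Glo, taken after 5 min at room temperature, reports cellular ATP as viability. Cells (500 per well) had been treated 48 h at 37 °C with MIPE 4.0 compounds, scaled between DMSO and medium-only controls.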
# [7] = Quantitative High-Throughput drug screen in 47 multiple myeloma cell lines against the NCATS MIPE library collection: ARD_JJKsccE7 cell viability assay (AID 1918929; also: potency is read from the fitted curve at half-maximal effect)
# Outline: as §2
# [8] = Quantitative High-Throughput drug screen in 47 multiple myeloma cell lines against the NCATS MIPE library collection: Karpas620_DSMZ cell viability assay (AID 1918959); also: nearly all actives have a fitted effect of over 30% in size; also: potency is read from the fitted curve at half-maximal effect
# Outline: as §1
# [9] = Quantitative High-Throughput drug screen in 47 multiple myeloma cell lines against the NCATS MIPE library collection: KMM1_JCRB cell viability assay (AID 1918960); also: nearly all actives have a fitted effect of over 30% in size; also: potency is read from the fitted curve at half-maximal effect;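 as to viability (% of DMSO): 100% = DMSO-treated cells and 0% = medium-only wells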
# Outline: as §3
# [10] = Quantitative High-Throughput drug screen in 47 multiple myeloma cell lines against the NCATS MIPE library collection: Karpas417_ECACC cell viability assay (AID 1918961); conditions: Karpas417 myeloma viability, CellTiter-Glo ATP luminescence, 48 h; viability (% of DMSO): at 45.8 µM (top of the series); also: potency is read from the fitted curve at half-maximal effect
# Outline: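 Myeloma cells (500 per well) were exposed to MIPE 4.0 compounds by pin transfer and incubated 48 hours at 37C, 5% CO2. Viability was read as ATP by CellTiter-Glo luminescence, normalised to DMSO (100%) and media-only (0%) wells.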
SMILES,redox activity (% of DA3003) [1],Potency [2],Potency [3],Potency [4],Potency [5],Potency [6],Potency [7],Potency [8],Potency [9],Potency [10],Potency [1]
CC(=O)c1c(C)c2cnc(Nc3ccc(N4CCNCC4)cn3)nc2n(C2CCCC2)c1=O,-5.59% [at 6.41 µM],18.7 µM (active),23.5 µM (active),18.7 µM (active),16.6 µM (active),14.8 µM (active),14.8 µM (active),26.4 µM (active),20.9 µM (active),16.6 µM (active),
CCc1c2c(nc3ccc(O)cc13)-c1cc3c(c(=O)n1C2)COC(=O)[C@]3(O)CC,,0.59 µM (active),0.0372 µM (active),0.187 µM (active),0.0118 µM (active),0.187 µM (active),1.66 µM (active),0.743 µM (active),0.132 µM (active),0.332 µM (active),inactive
Nc1ncnc2c1c(-c1cnc3[nH]ccc3c1)nn2C1CCCC1,,0.662 µM (active),0.235 µM (active),6.62 µM (active),0.662 µM (active),0.743 µM (active),1.32 µM (active),0.662 µM (active),0.0662 µM (active),,inactive
Nc1ccccc1NC(=O)c1ccc(CNc2nccc(-c3cccnc3)n2)cc1,,0.935 µM (active),0.166 µM (active),3.32 µM (active),0.59 µM (active),0.662 µM (active),0.935 µM (active),1.66 µM (active),1.05 µM (active),0.469 µM (active),inactive
Nc1ncnc2c1c(-c1cccc(OCc3ccccc3)c1)cn2C1CC(CN2CCCC2)C1 (centres undefined),,26.4 µM (active),0.059 µM (active),23.5 µM (active),16.6 µM (active),16.6 µM (active),1.18 µM (active),5.9 µM (active),4.18 µM (active),,inactive
O=C(O)c1ccc2c(c1)nc(Nc1cccc(Cl)c1)c1ccncc12,,5.26 µM (active),4.18 µM (active),9.35 µM (active),5.9 µM (active),9.35 µM (active),8.33 µM (active),4.18 µM (active),4.69 µM (active),0.935 µM (active),inactive
Cc1[nH]nc2ccc(-c3cncc(OC[C@@H](N)Cc4ccccc4)c3)cc12,,4.18 µM (active),0.526 µM (active),1.87 µM (active),0.935 µM (active),4.69 µM (active),2.09 µM (active),2.09 µM (active),1.32 µM (active),,inactive
COc1cccc2nc(-c3cccs3)nc(NN3C(=O)C=C(C)C3=O)c12,,1.87 µM (active),0.0743 µM (active),0.296 µM (active),0.0935 µM (active),0.0418 µM (active),1.66 µM (active),0.743 µM (active),0.118 µM (active),0.0526 µM (active),inactive
O=C1CCC[C@@H]2[C@H]3CCC[N+]4([O-])CCC[C@@H](CN12)[C@@H]34 (some centres undefined),,inactive,inactive,inactive,inactive,inactive,inactive,inactive,,,inactive
C=CC(=O)N1CCC[C@@H](n2nc(-c3ccc(Oc4ccccc4)cc3)c3c(N)ncnc32)C1,,,,,,,,,,,inactive
CCCCOc1c(C(=O)c2c(F)cc(C)cc2F)cnc2n[nH]cc12,,4.18 µM (active),2.64 µM (active),2.64 µM (active),1.66 µM (active),4.18 µM (active),2.96 µM (active),7.43 µM (active),2.35 µM (active),2.35 µM (active),inactive
COc1cc2nccc(Oc3ccc(NC(=O)C4(C(=O)Nc5ccc(F)cc5)CC4)cc3)c2cc1OC,,26.4 µM (active),18.7 µM (active),2.96 µM (active),1.87 µM (active),16.6 µM (active),2.96 µM (active),5.26 µM (active),2.96 µM (active),inactive,inactive
CN(C)Cc1c(C(=O)NCCOc2ccc(C(=O)NO)cc2)oc2ccccc12,,0.526 µM (active),1.05 µM (active),1.87 µM (active),0.526 µM (active),0.526 µM (active),0.59 µM (active),0.743 µM (active),0.469 µM (active),0.372 µM (active),inactive
Nc1cc(C(F)(F)F)c(-c2cc(N3CCOCC3)nc(N3CCOCC3)n2)cn1,,0.148 µM (active),0.296 µM (active),5.9 µM (active),0.105 µM (active),0.209 µM (active),0.187 µM (active),0.235 µM (active),0.372 µM (active),,inactive
Cc1cc(Nc2cc(CN3CCOCC3)c3nc(C)c(Cc4ccc(Cl)cc4F)n3n2)n[nH]1,,7.43 µM (active),10.5 µM (active),16.6 µM (active),0.526 µM (active),13.2 µM (active),,,,,inactive
CCS(=O)(=O)c1cccc(-c2cc(C(=O)NC3CCN(C)CC3)c(C)c3[nH]c4ncc(C)cc4c23)c1,,2.35 µM (active),0.662 µM (active),2.64 µM (active),9.35 µM (active),2.09 µM (active),3.32 µM (active),1.66 µM (active),2.96 µM (active),,inactive
OCCCNc1cc(-c2ccnc(Nc3cccc(Cl)c3)n2)ccn1,,0.118 µM (active),0.0264 µM (active),0.118 µM (active),0.0743 µM (active),0.105 µM (active),0.0743 µM (active),0.0662 µM (active),0.0526 µM (active),0.0469 µM (active),inactive
CCc1cc2c(cc1N1CCC(N3CCOCC3)CC1)C(C)(C)c1[nH]c3cc(C#N)ccc3c1C2=O,,,,,,,,,,,inactive
CC[C@@]1(O)C(=O)OCc2c1cc1n(c2=O)Cc2cc3cc(O)ccc3nc2-1,,1.18 µM (active),0.187 µM (active),0.372 µM (active),0.0743 µM (active),0.418 µM (active),2.35 µM (active),1.87 µM (active),0.148 µM (active),,inactive
Cc1ccc(C(=O)Nc2ccc(CN3CCN(C)CC3)c(C(F)(F)F)c2)cc1C#Cc1cnc2cccnn12,,1.48 µM (active),0.662 µM (active),2.64 µM (active),2.96 µM (active),1.66 µM (active),14.8 µM (active),5.26 µM (active),2.09 µM (active),0.469 µM (active),inactive
Clc1cccc(-n2nnnc2NCc2ccccc2Oc2ccccn2)c1Cl,,inactive,,,,,,,,,inactive
CN1CCN(Cc2ccc(NC(=O)Nc3ccc(Oc4cc(NC(=O)C5CC5)ncn4)cc3)cc2C(F)(F)F)CC1,,0.296 µM (active),0.148 µM (active),0.332 µM (active),inactive,0.372 µM (active),inactive,inactive,inactive,inactive,inactive
Nc1nc(Nc2ccc(S(N)(=O)=O)cc2)nn1C(=O)c1c(F)cccc1F,,4.18 µM (active),2.64 µM (active),6.62 µM (active),2.09 µM (active),9.35 µM (active),5.26 µM (active),5.9 µM (active),4.18 µM (active),3.32 µM (active),inactive
COc1ccc(F)c(F)c1C(=O)c1cnc(NC2CCN(S(C)(=O)=O)CC2)nc1N,,2.35 µM (active),1.18 µM (active),2.35 µM (active),0.833 µM (active),2.35 µM (active),1.18 µM (active),2.64 µM (active),1.87 µM (active),0.743 µM (active),inactive
CS(=O)(=O)N1CCN(Cc2cc3nc(-c4cccc5[nH]ncc45)nc(N4CCOCC4)c3s2)CC1,,,,,,,,,,,inactive
CC1(O)CC(c2nc(-c3ccc4ccc(-c5ccccc5)nc4c3)c3c(N)nccn23)C1 (centres undefined),,7.43 µM (active),0.0833 µM (active),6.62 µM (active),2.96 µM (active),5.9 µM (active),0.105 µM (active),0.59 µM (active),1.05 µM (active),,inactive
CC(C)c1cc(C(=O)N2Cc3ccc(CN4CCN(C)CC4)cc3C2)c(O)cc1O,,0.296 µM (active),0.296 µM (active),1.48 µM (active),0.132 µM (active),0.209 µM (active),0.0935 µM (active),0.166 µM (active),0.105 µM (active),,inactive
O=C(c1ccc(Nc2nccc(-c3cc4ccccc4s3)n2)cc1)N1CCC(N2CCCC2)CC1,,13.2 µM (active),2.96 µM (active),18.7 µM (active),7.43 µM (active),13.2 µM (active),9.35 µM (active),4.18 µM (active),5.9 µM (active),2.09 µM (active),inactive
CNc1nccc(-c2cccnc2Oc2cc(C(=O)Nc3cccc(C(F)(F)F)c3)ccc2C)n1,,16.6 µM (active),16.6 µM (active),16.6 µM (active),9.35 µM (active),23.5 µM (active),9.35 µM (active),5.9 µM (active),,,inactive
CC(C)CC(=O)Nc1n[nH]c2c1CN(C(=O)C1CCN(C)CC1)C2(C)C,,1.66 µM (active),0.166 µM (active),1.66 µM (active),1.66 µM (active),1.05 µM (active),1.32 µM (active),2.64 µM (active),1.18 µM (active),0.526 µM (active),inactive
